Measurements taken from the supplement of paper PMC10849652.
The full data set covers some 7,900 targets. This sample favours those with a hit. About 0.6% of all pairs of compound and target were hits.

What was measured:
Assay in all cases: log2 fold change, soluble protein after heating vs DMSO (PISA); higher = thermal stabilisation; K562 cells, 10 uM, 30 min; active = over 0.2 and 3.5 SD of the protein, either way, in both replicates (recomputed)
[1] = compound: Cc1ccc(NC(=O)c2ccc(CN3CC[C@H](N(C)C)C3)c(C(F)(F)F)c2)cc1Nc1nccc(-c2cncnc2)n1 [bafetinib]
Outline: (§1)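 K562 cells at 2×10^6 cells/mL were given 10 μM compound for 30 min. Aliquots then went through 3 min of heating across 48°C-58°C, were pooled, and were extracted in PBS with 0.5% NP-40 at 4°C, and the supernatant after 21,000xg for 90 min was quantified by TMTpro 16plex LC-MS/MS with channel sums equalised. Thermal stability relative to control samples, from duplicates, is given as log2 fold change.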

[2] = compound: Cc1cccc(CC(=O)N2CCc3c2ccc(-c2cn(C)c4ncnc(N)c24)c3F)n1
Outline: as §1

[3] = compound: Cc1cn(-c2cc(NC(=O)c3ccc(C)c(Nc4nccc(-c5cccnc5)n4)c3)cc(C(F)(F)F)c2)cn1 [nilotinib]
Outline: as §1

[4] = compound: Cc1nc(Nc2n[nH]c3c2CN(C(=O)N[C@H](CN(C)C)c2ccccc2)C3(C)C)c2sccc2n1
Outline: as §1

[5] = compound: Cc1nc(Nc2ncc(C(=O)Nc3c(C)cccc3Cl)s2)cc(N2CCN(CCO)CC2)n1 [dasatinib]
Outline: as §1

[6] = compound: Cc1ncc(-c2ccnc(Nc3ccc(S(C)(=O)=O)cc3)n2)n1C(C)C
Outline: as §1

[7] = compound: Cn1cc(-c2ccc3c(c2)CCN3C(=O)Cc2cccc(C(F)(F)F)c2)c2c(N)ncnc21
Outline: as §1

[8] = compound: Cn1cc(-c2ccc3nnc(C(F)(F)c4ccc5ncccc5c4)n3n2)cn1
Outline: as §1

[9] = compound: Cn1cncc1[C@@](N)(c1ccc(Cl)cc1)c1ccc2c(c1)c(-c1cccc(Cl)c1)cc(=O)n2C [tipifarnib]
Outline: as §1

[10] = compound: FC(F)(F)c1ccc(/C=C/c2nc(COc3ccc(CCCCn4ccnn4)cc3)co2)cc1 [mubritinib]
Outline: as §1

Measured: log2 fold change

GABARAPL2 (UniProt P60520)
inactive: [1] -0.168 | [2] 0.096 | [3] -0.015 | [4] -0.028 | [5] -0.014 | [6] -0.004 | [7] 0.046 | [8] 0.279 | [9] -0.003 | [10] 0.03

GOLGB1 isoform 2 (UniProt Q14789)
inactive: [1] -0.022 | [2] -0.03 | [3] -0.054 | [4] 0.018 | [5] 0.08 | [6] -0.078 | [7] -0.077 | [8] 0 | [9] 0.014 | [10] 0.017

HDAC1 (UniProt Q13547)
inactive: [1] 0.306 | [2] -0.046 | [3] -0.023 | [4] -0.021 | [5] -0.091 | [6] -0.055 | [7] -0.002 | [8] -0.009 | [9] -0.078 | [10] -0.025

FIS1 (UniProt Q9Y3D6)
Chain of UniProt Q9Y3D6 (Q9Y3D6 whole entry, looked up): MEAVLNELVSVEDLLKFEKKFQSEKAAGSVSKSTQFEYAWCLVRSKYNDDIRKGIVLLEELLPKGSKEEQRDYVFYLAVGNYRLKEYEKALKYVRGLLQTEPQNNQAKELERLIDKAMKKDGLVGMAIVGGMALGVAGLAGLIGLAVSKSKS
inactive: [1] -0.087 | [2] -0.034 | [3] 0.041 | [4] -0.002 | [5] -0.044 | [6] 0.007 | [7] 0.111 | [8] 0.07 | [9] -0.024 | [10] 0.053

HDDC2 (UniProt Q7Z4H3)
inactive: [1] -0.015 | [2] 0.039 | [3] 0.057 | [4] -0.005 | [5] -0.01 | [6] -0.003 | [7] 0.069 | [8] -0.008 | [9] -0.091 | [10] 0.043

FDXR isoform 7 (UniProt P22570)
active: [10] -0.643
inactive: [1] -0.012 | [2] -0.162 | [3] -0.031 | [4] -0.015 | [5] -0.245 | [6] -0.042 | [7] -0.023 | [8] 0.038 | [9] -0.002

FARS2 (UniProt O95363)
Chain of UniProt O95363 (O95363 whole entry, looked up): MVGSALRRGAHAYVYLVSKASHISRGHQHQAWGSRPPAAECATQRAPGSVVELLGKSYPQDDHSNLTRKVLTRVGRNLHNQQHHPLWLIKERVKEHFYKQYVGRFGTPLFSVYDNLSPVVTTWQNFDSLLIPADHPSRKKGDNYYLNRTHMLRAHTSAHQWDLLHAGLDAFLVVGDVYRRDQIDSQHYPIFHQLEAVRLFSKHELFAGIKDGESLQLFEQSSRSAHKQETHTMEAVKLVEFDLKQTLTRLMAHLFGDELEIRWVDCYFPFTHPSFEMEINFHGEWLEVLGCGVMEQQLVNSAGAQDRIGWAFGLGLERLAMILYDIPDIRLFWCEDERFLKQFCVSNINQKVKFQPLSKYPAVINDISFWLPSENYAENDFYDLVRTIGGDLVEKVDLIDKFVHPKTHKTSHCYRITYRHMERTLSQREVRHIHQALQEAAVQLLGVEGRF
inactive: [1] -0.058 | [2] 0.064 | [3] -0.126 | [4] 0.079 | [5] -0.058 | [6] -0.097 | [7] 0.039 | [8] 0.039 | [9] 0.018 | [10] -0.168

HLTF (UniProt Q14527)
Chain of UniProt Q14527 (Q14527 whole entry, looked up): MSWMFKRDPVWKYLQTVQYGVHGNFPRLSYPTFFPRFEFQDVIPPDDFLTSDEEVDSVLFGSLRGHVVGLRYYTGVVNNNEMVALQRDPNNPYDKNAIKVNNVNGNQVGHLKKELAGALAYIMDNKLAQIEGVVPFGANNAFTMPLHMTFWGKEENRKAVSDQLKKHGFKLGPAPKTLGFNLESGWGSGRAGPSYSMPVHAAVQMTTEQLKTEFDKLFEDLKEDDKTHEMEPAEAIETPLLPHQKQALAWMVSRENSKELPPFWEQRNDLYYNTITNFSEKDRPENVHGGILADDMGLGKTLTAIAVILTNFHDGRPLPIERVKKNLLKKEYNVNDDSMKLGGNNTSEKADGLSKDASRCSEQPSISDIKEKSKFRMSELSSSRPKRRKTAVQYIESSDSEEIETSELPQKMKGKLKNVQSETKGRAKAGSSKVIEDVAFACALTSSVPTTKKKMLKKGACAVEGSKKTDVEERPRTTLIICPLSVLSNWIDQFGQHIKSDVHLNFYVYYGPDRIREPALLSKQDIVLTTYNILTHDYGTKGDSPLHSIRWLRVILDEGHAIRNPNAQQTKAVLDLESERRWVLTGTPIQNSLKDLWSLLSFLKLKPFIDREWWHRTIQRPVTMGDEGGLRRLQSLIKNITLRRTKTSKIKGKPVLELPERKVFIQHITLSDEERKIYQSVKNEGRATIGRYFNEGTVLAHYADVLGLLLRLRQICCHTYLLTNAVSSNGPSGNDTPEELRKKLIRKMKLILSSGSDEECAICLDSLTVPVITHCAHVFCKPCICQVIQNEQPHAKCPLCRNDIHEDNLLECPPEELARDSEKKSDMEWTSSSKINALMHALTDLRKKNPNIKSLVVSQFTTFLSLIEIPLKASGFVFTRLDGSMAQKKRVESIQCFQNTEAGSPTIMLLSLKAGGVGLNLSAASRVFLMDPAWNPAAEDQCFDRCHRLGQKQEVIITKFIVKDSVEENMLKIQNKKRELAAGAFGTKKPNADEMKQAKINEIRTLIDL
inactive: [1] -0.003 | [2] 0.017 | [3] 0.099 | [4] -0.193 | [5] -0.035 | [6] 0.015 | [7] -0.035 | [8] -0.01 | [9] 0.007 | [10] 0.051

FBXO6 (UniProt Q9NRD1)
inactive: [2] 0.015 | [3] -0.118 | [4] -0.004 | [5] -0.202 | [6] 0.044 | [7] 0.047 | [8] -0.021 | [9] -0.021 | [10] -0.038
active: [1] 0.442

GTF2A2 (UniProt P52657)
Chain of UniProt P52657 (P52657 whole entry, looked up): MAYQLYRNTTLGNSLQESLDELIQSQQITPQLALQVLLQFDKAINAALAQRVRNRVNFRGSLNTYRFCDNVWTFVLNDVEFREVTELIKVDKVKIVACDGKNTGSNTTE
inactive: [1] -0.032 | [2] -0.036 | [3] -0.025 | [4] 0.022 | [5] 0.047 | [6] -0.021 | [7] 0.056 | [8] 0.104 | [9] -0.028 | [10] 0.008

IFRD1 (UniProt O00458)
Chain of UniProt O00458 (O00458 whole entry, looked up): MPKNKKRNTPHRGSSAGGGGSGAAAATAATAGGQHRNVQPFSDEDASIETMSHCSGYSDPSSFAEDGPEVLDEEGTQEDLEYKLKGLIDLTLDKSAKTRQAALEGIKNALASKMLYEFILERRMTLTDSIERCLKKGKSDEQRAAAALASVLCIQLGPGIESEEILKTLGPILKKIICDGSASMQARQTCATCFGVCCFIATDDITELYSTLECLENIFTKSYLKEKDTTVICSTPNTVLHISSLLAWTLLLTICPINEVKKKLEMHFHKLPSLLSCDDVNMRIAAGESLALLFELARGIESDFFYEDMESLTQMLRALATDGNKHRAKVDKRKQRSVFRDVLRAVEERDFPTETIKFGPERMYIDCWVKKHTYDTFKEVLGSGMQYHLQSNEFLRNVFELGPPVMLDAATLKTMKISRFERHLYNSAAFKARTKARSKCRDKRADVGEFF
inactive: [1] 0.118 | [2] -0.031 | [3] 0.165 | [4] 0.056 | [5] 0.071 | [6] 0.202 | [7] -0.011 | [8] -0.005 | [9] 0.001 | [10] 0.1

FERMT3 (UniProt Q86UX7)
inactive: [1] -0.022 | [2] 0.029 | [3] -0.036 | [4] -0.053 | [5] -0.075 | [6] -0.015 | [7] 0.029 | [8] -0.019 | [9] -0.087 | [10] 0.051

GLYR1 (UniProt Q49A26)
inactive: [1] 0.109 | [2] -0.015 | [3] 0.082 | [4] 0.068 | [5] 0.067 | [6] -0.004 | [7] -0.004 | [8] -0.01 | [9] 0.054 | [10] 0.024

IFT74 (UniProt Q96LB3)
inactive: [1] -0.095 | [2] 0.015 | [3] 0.166 | [4] 0.063 | [5] 0.057 | [6] 0.008 | [7] 0.015 | [8] -0.053 | [9] -0.052 | [10] 0.186

GALNT11 (UniProt Q8NCW6)
inactive: [1] -0.055 | [2] -0.089 | [3] -0.047 | [4] -0.068 | [5] -0.022 | [6] 0.076 | [7] 0.069 | [8] -0.031 | [9] 0.102 | [10] 0.088

FBXO9 (UniProt Q9UK97)
Chain of UniProt Q9UK97 (Q9UK97 whole entry, looked up): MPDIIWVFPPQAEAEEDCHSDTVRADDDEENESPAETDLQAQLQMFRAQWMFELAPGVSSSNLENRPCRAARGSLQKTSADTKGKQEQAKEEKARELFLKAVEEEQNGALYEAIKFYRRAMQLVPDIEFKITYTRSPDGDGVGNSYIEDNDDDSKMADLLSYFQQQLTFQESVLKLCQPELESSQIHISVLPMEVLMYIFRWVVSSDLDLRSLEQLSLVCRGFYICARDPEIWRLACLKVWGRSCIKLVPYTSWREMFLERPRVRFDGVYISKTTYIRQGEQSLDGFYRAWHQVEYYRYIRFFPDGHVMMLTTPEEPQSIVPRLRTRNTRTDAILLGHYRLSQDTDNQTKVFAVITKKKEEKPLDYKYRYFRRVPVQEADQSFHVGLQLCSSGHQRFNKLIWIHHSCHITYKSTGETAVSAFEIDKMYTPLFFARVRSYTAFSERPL
inactive: [1] 0.067 | [2] 0.234 | [3] 0.087 | [4] -0.354 | [5] -0.056 | [6] -0.113 | [7] -0.236 | [8] -0.093 | [9] -0.088 | [10] -0.265

GDPD1 (UniProt Q8N9F7)
Chain of UniProt Q8N9F7 (Q8N9F7 whole entry, looked up): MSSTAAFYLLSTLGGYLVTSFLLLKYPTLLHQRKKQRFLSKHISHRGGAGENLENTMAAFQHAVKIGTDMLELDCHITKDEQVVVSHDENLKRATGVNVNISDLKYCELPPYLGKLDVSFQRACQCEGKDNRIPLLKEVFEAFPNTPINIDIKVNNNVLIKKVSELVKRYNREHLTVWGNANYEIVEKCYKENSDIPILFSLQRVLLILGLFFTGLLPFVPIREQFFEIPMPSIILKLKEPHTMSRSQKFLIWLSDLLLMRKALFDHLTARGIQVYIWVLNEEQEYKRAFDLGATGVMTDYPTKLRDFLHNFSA
inactive: [1] 0.088 | [2] -0.141 | [3] 0.1 | [4] 0.104 | [5] 0.023 | [6] -0.045 | [7] 0.046 | [8] -0.031 | [9] 0.106 | [10] 0.096

GSK3A (UniProt P49840)
inactive: [1] -0.052 | [2] -0.027 | [3] -0.01 | [5] -0.024 | [7] -0.004 | [8] 0.011 | [9] -0.033 | [10] 0.038
active: [4] 0.308 | [6] 0.383

GEMIN5 (UniProt Q8TEQ6)
active: [4] -0.315
inactive: [1] 0.015 | [2] 0.065 | [3] -0.046 | [5] -0.099 | [6] -0.127 | [7] 0.006 | [8] -0.021 | [9] -0.049 | [10] 0.043

GLRX3 (UniProt O76003)
inactive: [1] -0.04 | [2] 0.025 | [3] -0.048 | [4] -0.022 | [5] -0.054 | [6] 0.015 | [7] -0.015 | [8] -0.014 | [9] -0.082 | [10] -0.004

FMC1 (UniProt Q96HJ9)
Chain of UniProt Q96HJ9 (Q96HJ9 whole entry, looked up): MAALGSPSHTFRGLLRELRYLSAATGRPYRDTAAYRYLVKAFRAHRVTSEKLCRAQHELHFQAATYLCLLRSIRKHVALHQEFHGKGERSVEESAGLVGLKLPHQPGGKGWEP
inactive: [1] -0.128 | [2] -0.026 | [3] 0.009 | [4] 0.045 | [5] 0.006 | [6] -0.012 | [7] -0.006 | [8] 0.009 | [9] 0.035 | [10] 0.016

GPKOW (UniProt Q92917)
Chain of UniProt Q92917 (Q92917 whole entry, looked up): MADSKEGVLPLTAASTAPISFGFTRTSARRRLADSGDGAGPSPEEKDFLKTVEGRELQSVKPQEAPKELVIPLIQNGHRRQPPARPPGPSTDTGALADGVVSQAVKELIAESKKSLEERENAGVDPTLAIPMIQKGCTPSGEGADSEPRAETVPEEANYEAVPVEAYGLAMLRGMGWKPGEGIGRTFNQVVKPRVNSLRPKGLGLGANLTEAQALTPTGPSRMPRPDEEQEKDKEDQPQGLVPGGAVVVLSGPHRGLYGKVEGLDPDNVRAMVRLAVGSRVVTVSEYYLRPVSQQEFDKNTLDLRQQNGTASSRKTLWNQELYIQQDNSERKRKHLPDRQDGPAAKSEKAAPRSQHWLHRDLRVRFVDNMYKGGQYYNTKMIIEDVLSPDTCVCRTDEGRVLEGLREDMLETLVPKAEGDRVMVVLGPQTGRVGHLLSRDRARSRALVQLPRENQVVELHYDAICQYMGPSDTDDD
inactive: [1] -0.025 | [2] 0.086 | [3] -0.057 | [4] -0.207 | [6] -0.025 | [7] 0.114 | [8] 0.139 | [9] -0.071 | [10] 0.126
active: [5] -0.326

GOLPH3 (UniProt Q9H4A6)
Chain of UniProt Q9H4A6 (Q9H4A6 whole entry, looked up): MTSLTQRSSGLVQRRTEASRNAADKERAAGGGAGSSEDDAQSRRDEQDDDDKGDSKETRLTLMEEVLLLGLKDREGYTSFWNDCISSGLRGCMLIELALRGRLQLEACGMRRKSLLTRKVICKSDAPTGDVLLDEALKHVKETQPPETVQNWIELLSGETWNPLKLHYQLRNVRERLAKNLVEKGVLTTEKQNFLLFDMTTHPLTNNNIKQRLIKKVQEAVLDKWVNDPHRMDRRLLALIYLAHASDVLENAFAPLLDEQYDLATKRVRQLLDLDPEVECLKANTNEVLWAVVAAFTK
inactive: [1] 0.074 | [2] 0.032 | [3] -0.021 | [4] -0.015 | [5] -0.123 | [6] -0.013 | [7] 0.02 | [8] -0.013 | [9] -0.028 | [10] 0.07

GTF2E1 (UniProt P29083)
Chain of UniProt P29083 (P29083 whole entry, looked up): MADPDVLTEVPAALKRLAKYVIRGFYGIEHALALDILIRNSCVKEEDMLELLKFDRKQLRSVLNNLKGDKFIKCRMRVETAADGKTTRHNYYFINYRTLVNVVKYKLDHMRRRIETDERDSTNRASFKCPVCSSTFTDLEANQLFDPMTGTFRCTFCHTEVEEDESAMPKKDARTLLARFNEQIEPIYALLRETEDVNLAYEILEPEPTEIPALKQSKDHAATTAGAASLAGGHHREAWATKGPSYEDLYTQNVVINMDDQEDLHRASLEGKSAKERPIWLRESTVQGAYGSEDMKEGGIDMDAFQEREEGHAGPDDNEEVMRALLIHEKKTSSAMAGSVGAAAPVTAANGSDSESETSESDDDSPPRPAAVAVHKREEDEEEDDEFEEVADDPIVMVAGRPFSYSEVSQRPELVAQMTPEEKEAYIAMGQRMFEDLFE
inactive: [1] 0.014 | [2] 0.037 | [3] -0.112 | [4] -0.168 | [5] -0.173 | [6] -0.032 | [7] 0.02 | [8] 0.093 | [9] -0.13 | [10] 0.05

GTF3C4 (UniProt Q9UKN8)
inactive: [1] -0.065 | [2] 0.019 | [3] -0.034 | [4] -0.069 | [5] -0.024 | [6] 0.036 | [7] -0.017 | [8] -0.007 | [9] 0.014 | [10] 0.01

HADHB (UniProt P55084)
inactive: [1] 0.251 | [2] 0.132 | [3] 0.074 | [4] -0.106 | [5] -0.072 | [6] 0.032 | [7] 0.155 | [8] 0.108 | [9] -0.264
active: [10] 0.571

GAPVD1 isoform 6 (UniProt Q14C86)
inactive: [1] 0.023 | [2] 0.072 | [3] -0.09 | [4] -0.092 | [5] -0.15 | [6] -0.017 | [7] -0.043 | [8] -0.016 | [9] -0.135 | [10] 0.028

IFT80 isoform 3 (UniProt Q9P2H3)
inactive: [1] -0.127 | [2] 0.077 | [3] -0.059 | [4] -0.02 | [5] -0.148 | [6] 0.114 | [7] 0.036 | [8] 0.039 | [9] -0.07 | [10] 0.17

H1FX (UniProt Q92522)
Chain of UniProt Q92522 (Q92522 whole entry, looked up): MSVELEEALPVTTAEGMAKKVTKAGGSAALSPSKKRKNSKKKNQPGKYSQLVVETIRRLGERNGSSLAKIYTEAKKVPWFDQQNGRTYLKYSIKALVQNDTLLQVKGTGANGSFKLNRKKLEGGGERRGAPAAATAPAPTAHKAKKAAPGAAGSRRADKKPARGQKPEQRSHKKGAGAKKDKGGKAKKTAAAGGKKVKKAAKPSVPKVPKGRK
inactive: [1] 0.248 | [2] 0.048 | [3] 0.035 | [4] 0.079 | [5] 0.043 | [6] 0.039 | [7] -0.189 | [8] -0.113 | [9] 0.126 | [10] -0.138

GNAI3 (UniProt P08754)
Chain of UniProt P08754 (P08754 whole entry, looked up): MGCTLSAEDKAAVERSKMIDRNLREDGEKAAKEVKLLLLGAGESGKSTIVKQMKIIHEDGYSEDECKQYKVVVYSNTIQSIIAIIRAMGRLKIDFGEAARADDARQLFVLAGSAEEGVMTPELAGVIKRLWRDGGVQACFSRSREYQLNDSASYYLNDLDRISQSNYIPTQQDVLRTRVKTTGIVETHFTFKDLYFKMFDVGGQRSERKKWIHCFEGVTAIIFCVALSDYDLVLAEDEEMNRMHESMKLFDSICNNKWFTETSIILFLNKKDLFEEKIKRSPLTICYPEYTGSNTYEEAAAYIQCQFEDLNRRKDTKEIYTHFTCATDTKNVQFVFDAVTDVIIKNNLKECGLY
inactive: [1] 0.066 | [2] 0.033 | [3] 0.185 | [4] 0.008 | [5] 0.086 | [6] -0.004 | [7] -0.017 | [8] 0.018 | [9] -0.008 | [10] -0.032
